The text below walks through data of paper PMC9911399, “Two distinct binding modes provide the RNA-binding protein RbFox with extraordinary sequence specificity”.

Positions count from the first letter of the chain named. Whole data set: some 16,000 sequences, median “ka relative to ugcaugu” near 0.0091, cut for the highest 2% near 0.032. The sample holds the highest values, similar sequences and a random draw of the others, so the mix is not that of the screen.

First the molecules themselves.
T1: RBFOX1 RRM (Homo sapiens, UniProt Q9NWB1 109-208)
T1 sequence: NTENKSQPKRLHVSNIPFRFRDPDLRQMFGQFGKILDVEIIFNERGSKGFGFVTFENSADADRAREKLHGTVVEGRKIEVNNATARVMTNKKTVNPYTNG

B1: UCCGAUU (DNA:RNA)
RNA: GGGAGACCGGAAUUCAGAUUGUCCUCCGAUUUUAAAUCCCGUCGUAGCCACCA
DNA 1: CAATCTGAATTCCGGTCTCCC
DNA 2: TGGTGGCTACGACGGGATT
B2: CAACCGU (DNA:RNA)
RNA: B1 RNA with U25C, C26A, C27A, G28C, A29C, U30G
DNA 1: CAATCTGAATTCCGGTCTCCC
DNA 2: TGGTGGCTACGACGGGATT
B3: UACAUGG (DNA:RNA)
RNA: B1 RNA with C26A, G28A, A29U, U30G, U31G
DNA 1: CAATCTGAATTCCGGTCTCCC
DNA 2: TGGTGGCTACGACGGGATT
B4: UUGCUAC (DNA:RNA)
RNA: B1 RNA with C26U, C27G, G28C, A29U, U30A, U31C
DNA 1: CAATCTGAATTCCGGTCTCCC
DNA 2: TGGTGGCTACGACGGGATT
B5: GAUACGC (DNA:RNA)
RNA: GGGAGACCGGAAUUCAGAUUGUCCGAUACGCUUAAAUCCCGUCGUAGCCACCA
DNA 1: CAATCTGAATTCCGGTCTCCC
DNA 2: TGGTGGCTACGACGGGATT
B6: GGGGGGG (DNA:RNA)
RNA: B5 RNA with A26G, U27G, A28G, C29G, C31G
DNA 1: CAATCTGAATTCCGGTCTCCC
DNA 2: TGGTGGCTACGACGGGATT
B7: GGGGUUA (DNA:RNA)
RNA: B1 RNA with U25G, C26G, C27G, A29U, U31A
DNA 1: CAATCTGAATTCCGGTCTCCC
DNA 2: TGGTGGCTACGACGGGATT
B8: CGGGUUG (DNA:RNA)
RNA: B1 RNA with U25C, C26G, C27G, A29U, U31G
DNA 1: CAATCTGAATTCCGGTCTCCC
DNA 2: TGGTGGCTACGACGGGATT
B9: CACCGGG (DNA:RNA)
RNA: B5 RNA with G25C, U27C, A28C, C29G, C31G
DNA 1: CAATCTGAATTCCGGTCTCCC
DNA 2: TGGTGGCTACGACGGGATT
B10: CGGGUUA (DNA:RNA)
RNA: B1 RNA with U25C, C26G, C27G, A29U, U31A
DNA 1: CAATCTGAATTCCGGTCTCCC
DNA 2: TGGTGGCTACGACGGGATT
B11: GUCGGGG (DNA:RNA)
RNA: B5 RNA with A26U, U27C, A28G, C29G, C31G
DNA 1: CAATCTGAATTCCGGTCTCCC
DNA 2: TGGTGGCTACGACGGGATT
B12: GGGUUUA (DNA:RNA)
RNA: B5 RNA with A26G, U27G, A28U, C29U, G30U, C31A
DNA 1: CAATCTGAATTCCGGTCTCCC
DNA 2: TGGTGGCTACGACGGGATT
B13: GGGGUUG (DNA:RNA)
RNA: B1 RNA with U25G, C26G, C27G, A29U, U31G
DNA 1: CAATCTGAATTCCGGTCTCCC
DNA 2: TGGTGGCTACGACGGGATT
B14: CGGGGGG (DNA:RNA)
RNA: B5 RNA with G25C, A26G, U27G, A28G, C29G, C31G
DNA 1: CAATCTGAATTCCGGTCTCCC
DNA 2: TGGTGGCTACGACGGGATT
B15: GUGGCCC (DNA:RNA)
RNA: B5 RNA with A26U, U27G, A28G, G30C
DNA 1: CAATCTGAATTCCGGTCTCCC
DNA 2: TGGTGGCTACGACGGGATT
B16: GGGUGUG (DNA:RNA)
RNA: B5 RNA with A26G, U27G, A28U, C29G, G30U, C31G
DNA 1: CAATCTGAATTCCGGTCTCCC
DNA 2: TGGTGGCTACGACGGGATT
B17: GGGUGGU (DNA:RNA)
RNA: B5 RNA with A26G, U27G, A28U, C29G, C31U
DNA 1: CAATCTGAATTCCGGTCTCCC
DNA 2: TGGTGGCTACGACGGGATT
B18: GGGGGUG (DNA:RNA)
RNA: B1 RNA with U25G, C26G, C27G, A29G, U31G
DNA 1: CAATCTGAATTCCGGTCTCCC
DNA 2: TGGTGGCTACGACGGGATT
B19: CGGGGUG (DNA:RNA)
RNA: B1 RNA with U25C, C26G, C27G, A29G, U31G
DNA 1: CAATCTGAATTCCGGTCTCCC
DNA 2: TGGTGGCTACGACGGGATT
B20: CGGGUGG (DNA:RNA)
RNA: B5 RNA with G25C, A26G, U27G, A28G, C29U, C31G
DNA 1: CAATCTGAATTCCGGTCTCCC
DNA 2: TGGTGGCTACGACGGGATT
B21: GGGUGUC (DNA:RNA)
RNA: B5 RNA with A26G, U27G, A28U, C29G, G30U
DNA 1: CAATCTGAATTCCGGTCTCCC
DNA 2: TGGTGGCTACGACGGGATT
B22: GGGGUGG (DNA:RNA)
RNA: B5 RNA with A26G, U27G, A28G, C29U, C31G
DNA 1: CAATCTGAATTCCGGTCTCCC
DNA 2: TGGTGGCTACGACGGGATT
B23: CCGGGUG (DNA:RNA)
RNA: B1 RNA with U25C, C27G, A29G, U31G
DNA 1: CAATCTGAATTCCGGTCTCCC
DNA 2: TGGTGGCTACGACGGGATT
B24: ACGGGUG (DNA:RNA)
RNA: B1 RNA with U25A, C27G, A29G, U31G
DNA 1: CAATCTGAATTCCGGTCTCCC
DNA 2: TGGTGGCTACGACGGGATT

The assay addresses T1, RBFOX1 RRM. Description: EMSA; HiTS-Eq, 1 nM pool, 10 min; buffer printed only for the single-RNA assays: 10 mM Tris pH 7.5, 150 mM NaCl, 3.4 mM EDTA, 0.001% NP-40, 30 C. Particulars: tags: His6 N-terminal (pET28a); label: 5' 32P. An outline of the steps:
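These values rest on relative association constants, computed from read-count changes of each RNA species versus the control reaction and normalised to the cognate motif. Reads came from free RNA recovered by 8% native PAGE after purified RbFox RRM (wild type or mutant) at increasing concentrations was equilibrated for 10 min in 50 µL with 1 nM of a 5′-radiolabelled pool with 7 randomized nucleotides and DNA-annealed flanks.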
On the technique in general: Mobility shift assays separate free from complexed probe on a gel.
For the molecule B1, the binding signal was 0.00941 KA relative to UGCAUGU.
For the molecule B2, the binding signal is 0.00135 KA relative to UGCAUGU.
Regarding B3, the binding signal was 0.0106 KA relative to UGCAUGU.
The figure for B4 is 0.015 KA relative to UGCAUGU.
As for B5, the binding signal is 0.012 KA relative to UGCAUGU.
The figure for B6 is 0.0247 KA relative to UGCAUGU.
B7: the binding signal is 0.0364 KA relative to UGCAUGU.
Then B8, with 0.0491 KA relative to UGCAUGU; and B9, with 0.00514 KA relative to UGCAUGU.
Then B10, with 0.0205 KA relative to UGCAUGU; and B11, with 0.0181 KA relative to UGCAUGU; and B12, with 0.0165 KA relative to UGCAUGU.
Take B13: the binding signal was 0.0899 KA relative to UGCAUGU.
Then B14, with 0.0136 KA relative to UGCAUGU; and B15, with 0.0179 KA relative to UGCAUGU.
As to B16, the binding signal is 0.0275 KA relative to UGCAUGU.
For B17, the binding signal was 0.0199 KA relative to UGCAUGU.
Turning to B18, the binding signal is 0.0397 KA relative to UGCAUGU.
The figure for B19 is 0.0399 KA relative to UGCAUGU; for B20 it is 0.0171 KA relative to UGCAUGU; for B21 it is 0.0216 KA relative to UGCAUGU.
Then B22, with 0.0333 KA relative to UGCAUGU; and B23, with 0.0271 KA relative to UGCAUGU.
B24: the binding signal was 0.0185 KA relative to UGCAUGU.
